Data: article PMC7862700, “An all-to-all approach to the identification of sequence-specific readers for epigenetic DNA modifications on cytosine”

Tests used:
Test in all cases: DAPPL (digital affinity profiling via proximity ligation, sequencing); 10 mM Tris-HCl pH 7.5, 50 mM NaCl, 1 mM DTT, 4% glycerol, room temperature, 30 min; GST-TFs on glutathione beads, 16-mer random dsDNA library, 0.1% formaldehyde crosslink after washing; high values mean tight binding
Details in all cases: protein: recombinant; tags: N-terminal GST; dsDNA, one strand shown
ERF = target: T1, ERF (Homo sapiens, UniProt P50548 1-548)
T1 sequence: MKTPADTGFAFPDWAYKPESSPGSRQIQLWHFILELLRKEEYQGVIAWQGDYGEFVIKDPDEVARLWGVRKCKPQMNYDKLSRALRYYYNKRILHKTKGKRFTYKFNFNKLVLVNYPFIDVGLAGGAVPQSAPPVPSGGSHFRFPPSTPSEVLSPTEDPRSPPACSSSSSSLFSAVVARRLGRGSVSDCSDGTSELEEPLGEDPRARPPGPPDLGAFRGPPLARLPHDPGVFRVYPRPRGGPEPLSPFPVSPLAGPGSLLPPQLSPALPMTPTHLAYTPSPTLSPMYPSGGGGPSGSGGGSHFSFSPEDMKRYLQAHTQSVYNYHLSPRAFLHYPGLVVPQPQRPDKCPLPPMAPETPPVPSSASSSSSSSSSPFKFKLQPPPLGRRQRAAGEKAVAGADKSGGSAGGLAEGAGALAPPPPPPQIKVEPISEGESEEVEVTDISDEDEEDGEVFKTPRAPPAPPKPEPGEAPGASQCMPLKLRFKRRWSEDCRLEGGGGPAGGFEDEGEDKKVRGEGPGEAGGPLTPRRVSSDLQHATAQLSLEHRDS
In short: (§1)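 Binding signal is defined as a hexamer's read frequency for one factor over its frequency for the tag-only sample. To obtain reads, GST-fused human transcription factors were expressed in yeast, captured on glutathione beads, barcoded with DNA and pooled with that sample. Pools met 200 nmole of a 16-mer random double-stranded DNA library in Tris/NaCl/DTT/glycerol buffer for 30 min at room temperature before washing, 0.1% formaldehyde crosslinking, proximity ligation (BsaI/T4 ligase, 1 h, 37 °C), PCR and Illumina NextSeq500 sequencing.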

ETV3L = target: T2, ETV3L (Homo sapiens, UniProt Q6ZN32 1-361)
T2 sequence: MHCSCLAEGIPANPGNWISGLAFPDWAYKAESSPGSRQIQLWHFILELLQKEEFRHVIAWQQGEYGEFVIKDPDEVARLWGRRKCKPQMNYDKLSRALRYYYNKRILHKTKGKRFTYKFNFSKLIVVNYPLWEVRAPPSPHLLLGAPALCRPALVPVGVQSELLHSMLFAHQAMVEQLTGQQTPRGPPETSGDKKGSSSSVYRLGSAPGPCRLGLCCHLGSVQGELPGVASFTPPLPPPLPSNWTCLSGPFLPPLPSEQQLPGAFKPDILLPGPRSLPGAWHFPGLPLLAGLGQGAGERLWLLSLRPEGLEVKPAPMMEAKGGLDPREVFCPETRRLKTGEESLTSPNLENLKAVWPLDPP
In short: as §1

ETS2 = target: T3, ETS2 (Homo sapiens, UniProt P15036 1-469)
T3 sequence: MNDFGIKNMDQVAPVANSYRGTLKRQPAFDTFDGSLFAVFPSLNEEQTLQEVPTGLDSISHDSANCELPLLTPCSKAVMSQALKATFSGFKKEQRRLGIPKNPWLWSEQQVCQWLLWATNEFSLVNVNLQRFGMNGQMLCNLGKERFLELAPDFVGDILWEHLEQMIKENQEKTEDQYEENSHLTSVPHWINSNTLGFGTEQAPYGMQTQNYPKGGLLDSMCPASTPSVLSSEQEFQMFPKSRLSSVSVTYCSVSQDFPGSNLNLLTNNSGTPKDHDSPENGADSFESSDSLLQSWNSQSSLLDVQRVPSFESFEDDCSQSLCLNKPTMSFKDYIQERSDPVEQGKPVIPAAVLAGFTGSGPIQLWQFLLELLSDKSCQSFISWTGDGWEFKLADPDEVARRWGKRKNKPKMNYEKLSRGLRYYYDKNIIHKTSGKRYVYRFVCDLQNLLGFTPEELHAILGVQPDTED
In short: as §1

SPDEF = target: T4, SPDEF (Homo sapiens, UniProt O95238 1-335)
T4 sequence: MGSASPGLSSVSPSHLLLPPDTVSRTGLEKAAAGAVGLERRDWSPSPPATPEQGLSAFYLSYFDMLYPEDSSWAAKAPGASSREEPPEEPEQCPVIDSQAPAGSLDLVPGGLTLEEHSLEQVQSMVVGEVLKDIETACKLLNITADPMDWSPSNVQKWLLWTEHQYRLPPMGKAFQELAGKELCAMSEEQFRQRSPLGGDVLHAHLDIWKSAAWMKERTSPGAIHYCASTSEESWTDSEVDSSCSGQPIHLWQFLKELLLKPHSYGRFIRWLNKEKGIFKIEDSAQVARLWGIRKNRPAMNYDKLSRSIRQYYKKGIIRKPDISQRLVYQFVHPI
In short: as §1

ETV7 = target: T5, ETV7 (Homo sapiens, UniProt Q9Y603 1-341)
T5 sequence: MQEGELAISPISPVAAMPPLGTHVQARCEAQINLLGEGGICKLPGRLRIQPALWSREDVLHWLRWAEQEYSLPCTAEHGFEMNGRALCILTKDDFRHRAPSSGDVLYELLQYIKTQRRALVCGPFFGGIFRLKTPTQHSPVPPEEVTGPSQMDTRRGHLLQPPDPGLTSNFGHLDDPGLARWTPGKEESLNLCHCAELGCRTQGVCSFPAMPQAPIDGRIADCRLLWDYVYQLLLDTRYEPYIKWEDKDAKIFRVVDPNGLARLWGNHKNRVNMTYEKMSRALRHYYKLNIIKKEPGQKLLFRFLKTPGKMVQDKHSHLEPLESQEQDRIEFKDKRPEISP
In short: as §1

ELF5 = target: T6, ELF5 (Homo sapiens, UniProt Q9UKW6-2 1-255)
T6 sequence: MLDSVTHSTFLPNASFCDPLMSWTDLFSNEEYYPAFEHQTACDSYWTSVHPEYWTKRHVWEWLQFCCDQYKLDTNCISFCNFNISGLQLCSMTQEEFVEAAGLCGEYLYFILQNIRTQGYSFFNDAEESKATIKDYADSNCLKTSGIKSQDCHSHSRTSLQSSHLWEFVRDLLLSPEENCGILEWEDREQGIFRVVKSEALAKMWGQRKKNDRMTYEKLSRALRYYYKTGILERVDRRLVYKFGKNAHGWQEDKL
In short: as §1

ETV3 = target: T7, ETV3 (Homo sapiens, UniProt P41162-2 1-143)
T7 sequence: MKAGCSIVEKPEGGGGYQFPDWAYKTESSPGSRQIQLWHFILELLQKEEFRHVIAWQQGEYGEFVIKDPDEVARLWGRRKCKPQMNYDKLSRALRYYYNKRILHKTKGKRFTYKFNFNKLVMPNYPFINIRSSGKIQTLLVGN
In short: as §1

ETV6 = ETV6 (Homo sapiens, UniProt P41212 1-452)
In short: as §1

Sequence of ETV6 (P41212 whole entry): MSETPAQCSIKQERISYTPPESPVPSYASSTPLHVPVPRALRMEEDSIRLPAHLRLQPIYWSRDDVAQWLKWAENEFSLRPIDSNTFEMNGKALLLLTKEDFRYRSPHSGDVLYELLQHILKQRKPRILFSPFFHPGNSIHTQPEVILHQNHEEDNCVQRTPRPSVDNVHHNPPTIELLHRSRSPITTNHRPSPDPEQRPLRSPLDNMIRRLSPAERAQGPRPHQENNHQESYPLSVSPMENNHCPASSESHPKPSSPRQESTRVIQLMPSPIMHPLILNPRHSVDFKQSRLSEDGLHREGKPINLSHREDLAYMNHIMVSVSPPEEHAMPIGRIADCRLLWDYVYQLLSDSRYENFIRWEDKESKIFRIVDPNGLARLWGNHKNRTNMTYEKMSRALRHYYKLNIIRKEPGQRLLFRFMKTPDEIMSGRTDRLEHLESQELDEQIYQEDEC

Sequence	binding signal (ERF)	binding signal (ETV3L)	binding signal (ETS2)	binding signal (SPDEF)	binding signal (ETV7)	binding signal (ELF5)	binding signal (ETV3)	binding signal (ETV6)
TCACTT	1.56 fold enrichment (6-mer frequency, TF over GST control)	1.5 fold enrichment (6-mer frequency, TF over GST control)	1.69 fold enrichment (6-mer frequency, TF over GST control)	1.73 fold enrichment (6-mer frequency, TF over GST control)	1.63 fold enrichment (6-mer frequency, TF over GST control)	1.79 fold enrichment (6-mer frequency, TF over GST control)	1.55 fold enrichment (6-mer frequency, TF over GST control)	1.67 fold enrichment (6-mer frequency, TF over GST control)
TTCTCT	1.19 fold enrichment (6-mer frequency, TF over GST control)	1.39 fold enrichment (6-mer frequency, TF over GST control)	1.23 fold enrichment (6-mer frequency, TF over GST control)	1.31 fold enrichment (6-mer frequency, TF over GST control)	1.26 fold enrichment (6-mer frequency, TF over GST control)	1.35 fold enrichment (6-mer frequency, TF over GST control)	1.3 fold enrichment (6-mer frequency, TF over GST control)	1.24 fold enrichment (6-mer frequency, TF over GST control)
GGCTTC	1.7 fold enrichment (6-mer frequency, TF over GST control)	1.61 fold enrichment (6-mer frequency, TF over GST control)	1.7 fold enrichment (6-mer frequency, TF over GST control)	1.6 fold enrichment (6-mer frequency, TF over GST control)	1.54 fold enrichment (6-mer frequency, TF over GST control)	1.81 fold enrichment (6-mer frequency, TF over GST control)	1.65 fold enrichment (6-mer frequency, TF over GST control)	1.85 fold enrichment (6-mer frequency, TF over GST control)
TCGATC	1.12 fold enrichment (6-mer frequency, TF over GST control)	1.2 fold enrichment (6-mer frequency, TF over GST control)	1.15 fold enrichment (6-mer frequency, TF over GST control)	1.09 fold enrichment (6-mer frequency, TF over GST control)	1.17 fold enrichment (6-mer frequency, TF over GST control)	1.11 fold enrichment (6-mer frequency, TF over GST control)	1.18 fold enrichment (6-mer frequency, TF over GST control)	1.11 fold enrichment (6-mer frequency, TF over GST control)
TTACTA	1.27 fold enrichment (6-mer frequency, TF over GST control)	1.32 fold enrichment (6-mer frequency, TF over GST control)	1.2 fold enrichment (6-mer frequency, TF over GST control)	1.21 fold enrichment (6-mer frequency, TF over GST control)	1.36 fold enrichment (6-mer frequency, TF over GST control)	1.19 fold enrichment (6-mer frequency, TF over GST control)	1.23 fold enrichment (6-mer frequency, TF over GST control)	1.2 fold enrichment (6-mer frequency, TF over GST control)
AATACA	1.43 fold enrichment (6-mer frequency, TF over GST control)	1.27 fold enrichment (6-mer frequency, TF over GST control)	1.25 fold enrichment (6-mer frequency, TF over GST control)	1.37 fold enrichment (6-mer frequency, TF over GST control)	1.41 fold enrichment (6-mer frequency, TF over GST control)	1.4 fold enrichment (6-mer frequency, TF over GST control)	1.28 fold enrichment (6-mer frequency, TF over GST control)	1.34 fold enrichment (6-mer frequency, TF over GST control)
ACTAAC	1.34 fold enrichment (6-mer frequency, TF over GST control)	1.29 fold enrichment (6-mer frequency, TF over GST control)	1.29 fold enrichment (6-mer frequency, TF over GST control)	1.2 fold enrichment (6-mer frequency, TF over GST control)	1.21 fold enrichment (6-mer frequency, TF over GST control)	1.29 fold enrichment (6-mer frequency, TF over GST control)	1.24 fold enrichment (6-mer frequency, TF over GST control)	1.22 fold enrichment (6-mer frequency, TF over GST control)
ATAGAT	1.2 fold enrichment (6-mer frequency, TF over GST control)	1.25 fold enrichment (6-mer frequency, TF over GST control)	1.12 fold enrichment (6-mer frequency, TF over GST control)	1.27 fold enrichment (6-mer frequency, TF over GST control)	1.17 fold enrichment (6-mer frequency, TF over GST control)	1.18 fold enrichment (6-mer frequency, TF over GST control)	1.01 fold enrichment (6-mer frequency, TF over GST control)	1.15 fold enrichment (6-mer frequency, TF over GST control)
CTCTTA	1.45 fold enrichment (6-mer frequency, TF over GST control)	1.5 fold enrichment (6-mer frequency, TF over GST control)	1.33 fold enrichment (6-mer frequency, TF over GST control)	1.24 fold enrichment (6-mer frequency, TF over GST control)	1.28 fold enrichment (6-mer frequency, TF over GST control)	1.31 fold enrichment (6-mer frequency, TF over GST control)	1.38 fold enrichment (6-mer frequency, TF over GST control)	1.39 fold enrichment (6-mer frequency, TF over GST control)
CTCCCC	1.51 fold enrichment (6-mer frequency, TF over GST control)	1.29 fold enrichment (6-mer frequency, TF over GST control)	1.33 fold enrichment (6-mer frequency, TF over GST control)	1.28 fold enrichment (6-mer frequency, TF over GST control)	1.37 fold enrichment (6-mer frequency, TF over GST control)	1.33 fold enrichment (6-mer frequency, TF over GST control)	1.38 fold enrichment (6-mer frequency, TF over GST control)	1.36 fold enrichment (6-mer frequency, TF over GST control)
ATATAG	1.12 fold enrichment (6-mer frequency, TF over GST control)	1.11 fold enrichment (6-mer frequency, TF over GST control)	1.11 fold enrichment (6-mer frequency, TF over GST control)	1.14 fold enrichment (6-mer frequency, TF over GST control)	1.24 fold enrichment (6-mer frequency, TF over GST control)	1.13 fold enrichment (6-mer frequency, TF over GST control)	1.19 fold enrichment (6-mer frequency, TF over GST control)	1.17 fold enrichment (6-mer frequency, TF over GST control)
ACGTTT	1.18 fold enrichment (6-mer frequency, TF over GST control)	1.13 fold enrichment (6-mer frequency, TF over GST control)	1.2 fold enrichment (6-mer frequency, TF over GST control)	1.21 fold enrichment (6-mer frequency, TF over GST control)	1.33 fold enrichment (6-mer frequency, TF over GST control)	1.23 fold enrichment (6-mer frequency, TF over GST control)	1.1 fold enrichment (6-mer frequency, TF over GST control)	1.33 fold enrichment (6-mer frequency, TF over GST control)
